In the library only some 2.8% were active in any assay of this set; here they are far more common.
WRN inhibitor – qHTS for Inhibitors of WRN Helicase; Bifunctional 3'-5' exonuclease/ATP-dependent helicase WRN (Homo sapiens), Q14191; WRN helicase unwinding, fluorescent forked duplex, kinetic; Potency, µM (doses to about 114 µM), for inactives: top-dose activity change, negative = inhibition, hits mostly inhibitors; hit rate 0.46% among 360,000; AID 651768, 2012; further: potency means the concentration at half of the fitted maximal effect; on the % scale 0 is the no-effect control and ±100 the full control effect; nearly all actives have a fitted effect of over 55% in size
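Kinetic fluorescence helicase assay: unwinding of a quenched forked DNA duplex (100 nM final) with 2 mM ATP final raises red fluorescence (525/598 nm). Compounds sat 15 min at room temperature with 20 nM WRN beforehand.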
PI5P4K alpha inh – qHTS for Inhibitors of phosphatidylinositol 5-phosphate 4-kinase (PI5P4K) | AID 652105, 2013 | PI5P4Kalpha enzyme, ADP-Glo luminescence, 60 min; stronger effect = lower value | Phosphatidylinositol 5-phosphate 4-kinase type-2 alpha (Homo sapiens), P48426 | hit rate 1.2% among 330,000 | max response, %; active means max response of -50% or lower; inconclusive means between -30% and -50%; inactive means -30% or higher; further: value at the top dose of about 77 µM; on the % scale 0 is the no-effect control and ±100 the full control effect
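PI5P4Kalpha ADP-Glo assay; 5 microM ATP final; 60 min RT reaction; HEPES pH 7.4/EGTA/CHAPS, 5% DMSO; controls lacking substrate or enzyme; luminescent end-point.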
POLK inh – qHTS for Inhibitors of Polymerase Kappa; purified Pol kappa, fluorescent DNA synthesis assay, 10 min; hit rate 0.53% among 400,000; Potency, µM (top dose mostly 107 µM), inactives show at the top dose activity, negative = inhibition, usual class: inhibitors; AID 588579, 2011; further: potency means the concentration at half of the fitted maximal effect; on the % scale 0 is the no-effect control and ±100 the full control effect
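Here, compound and 10 nM enzyme are combined for 15 min at room temperature; adding 50 nM substrate (final) starts DNA synthesis, tracked by fluorescence at 0 and 10 min against buffer-only wells.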
POLB inh – qHTS Assay for Inhibitors of DNA Polymerase Beta | P06746 | Pol beta primer extension/strand displacement, fluorescence kinetic | Potency, µM (series often up to 114 µM), for the others: at the highest dose activity change, negative = inhibition, actives largely listed as inhibitors | hit rate 1.3% among 340,000 | AID 485314, 2010; further: potency means the concentration at half of the fitted maximal effect; on the % scale 0 is the no-effect control and ±100 the full control effect
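Pol beta (10 nM) and compounds were preincubated 15 min at room temperature, then 50 nM substrate (final) started primer extension/strand displacement. Reads were taken at 0 and 10 min; concentration-response data were fitted to a four-parameter Hill equation.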
Pol eta inh – qHTS for Inhibitors of Polymerase Eta | DNA polymerase eta (Homo sapiens), Q9Y253 | recombinant Pol eta, fluorescent DNA replication assay | Potency, µM (doses to about 114 µM), without a hit: at the top dose activity change, negative = inhibition, usual class: inhibitors | hit rate 1.2% among 390,000; further: potency means the concentration at half of the fitted maximal effect; on the % scale 0 is the no-effect control and ±100 the full control effect
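Pol eta (10 nM) was preincubated with compounds for 15 min at room temperature, after which fluorescent replication substrate (50 nM final) was added to start the reaction. Fluorescence was read kinetically at 0 and 10 min.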
POLI inh – qHTS for Inhibitors of Polymerase Iota | DNA polymerase iota (Homo sapiens), Q9UNA4 | Pol iota fluorescent replication assay, 10 min | Potency, µM (doses to about 115 µM), for the others: at the highest dose activity, negative = inhibition, actives largely listed as inhibitors | hit rate 1% among 390,000; further: potency means the concentration at half of the fitted maximal effect
Target sequence (Q9UNA4 whole entry, looked up): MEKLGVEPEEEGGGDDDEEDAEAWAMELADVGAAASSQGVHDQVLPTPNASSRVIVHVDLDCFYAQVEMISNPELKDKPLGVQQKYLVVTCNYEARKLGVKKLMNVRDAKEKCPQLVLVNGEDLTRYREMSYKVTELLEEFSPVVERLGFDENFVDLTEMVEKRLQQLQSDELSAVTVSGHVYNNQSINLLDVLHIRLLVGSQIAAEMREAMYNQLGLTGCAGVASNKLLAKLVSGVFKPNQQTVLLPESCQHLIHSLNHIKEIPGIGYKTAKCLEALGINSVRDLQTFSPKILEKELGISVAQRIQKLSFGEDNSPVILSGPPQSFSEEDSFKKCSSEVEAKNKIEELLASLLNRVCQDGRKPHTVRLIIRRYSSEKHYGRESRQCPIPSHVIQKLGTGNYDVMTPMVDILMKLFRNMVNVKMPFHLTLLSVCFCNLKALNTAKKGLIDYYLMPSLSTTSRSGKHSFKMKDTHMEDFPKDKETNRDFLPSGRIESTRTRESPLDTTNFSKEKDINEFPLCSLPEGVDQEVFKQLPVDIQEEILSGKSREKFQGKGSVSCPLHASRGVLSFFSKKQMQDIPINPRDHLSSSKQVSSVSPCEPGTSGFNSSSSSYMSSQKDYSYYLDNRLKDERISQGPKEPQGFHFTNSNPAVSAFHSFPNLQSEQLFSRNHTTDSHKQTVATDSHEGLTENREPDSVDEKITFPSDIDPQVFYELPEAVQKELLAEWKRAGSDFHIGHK
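Pol iota at 10 nM preincubated 15 min with compounds at room temperature; reaction started with fluorescent substrate, 50 nM final. Fluorescence read kinetically at 0 and 10 min; buffer-only wells as negative control.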
Numbers without * were called inactive; u = inconclusive; x = no result shown; [ ] = dose if it differs, or a comment. Unless noted, the call rests on the fitted dose curve; in most records, active means well fitted curve in the direction sought with a large enough effect; inconclusive means small, poorly fitted or top-dose-only effect, or another doubt; inactive means no such curve, though single readings can be large; an effect the other way counts as inactive or inconclusive.

SMILES | WRN inhibitor | PI5P4K alpha inh | POLK inh | POLB inh | Pol eta inh | POLI inh
O=C(/C=C/c1ccco1)Nc1ccc2nc3n(c(=O)c2c1)CCCC3 | -9.4%[11.6 µM] | -0.2 | -6.9% | -20.6% | 16.5% | 70.8µM*
S=C(NNC(=S)Nc1ccccc1)Nc1ccccc1 | -17.8% | -19.8 | -10.3% | 0.2% | -21.1% | 109.1%
O=c1[nH]c(C2CCCN(S(=O)(=O)c3ccccc3)C2)nc2c1nnn2Cc1ccccc1Br (stereo unspecified) | -5.6% | 3.3 | -23.7% | 10.5% | -1.7% | -11.5%
O=[N+]([O-])c1ccccc1-c1ccc(/C=N/n2cnnc2)o1 | 9.1% | x | -3.6% | 8.4% | 4.9% | -5.4%[58.9 µM]
CCCCC(CC)C(=O)NCc1ccc(F)cc1 (stereo unspecified) | 0.0% | 8.8 | -9.3% | 0.3% | -22.4% | 24.4%
Cn1c(N)c(C(=O)CSc2nnc(-c3c[nH]c4ccccc34)n2C2CC2)c(=O)[nH]c1=O | u | -14.0 | -38.4% | x | u | 39.8µM*
Nc1c2c(=O)[nH]c(O)cc2nn1-c1ccccc1 | -2.1%[11.6 µM] | -7.1 | u | x | 50.1µM* | 8.91µM*
Cc1cc(=O)oc2cc(OCC(=O)N/N=C/c3ccccc3[N+](=O)[O-])ccc12 | u | -13.9 | u | 31.6µM* | u | 28.2µM*
Cc1cc(C)cc(NC(=O)CCc2c(C)nn(-c3ccc(N4CCOCC4)nn3)c2C)c1 | -4.5% | 0.3 | -6.0% | 12.0% | -16.9% | 49.4%
O=[N+]([O-])c1cc(-c2ccc(/C=N\n3cnnc3)o2)cc([N+](=O)[O-])c1 | -24.8% | -58.8* | u | 56.2µM* | u | 22.4µM*
CC(=O)c1cc(C)c(OCc2cn(CC(=O)c3ccc(O)cc3)nn2)c(C)c1 | 2.7% | -5.4 | -15.4% | x | -11.4% | 7.94µM*
COc1ccccc1OCC(=O)OCC(=O)Nc1sccc1C(N)=O | -15.6%[57.1 µM] | u | -31.7% | u | 25.1µM* | u
O=C(Cn1ncn2c(cc3ccccc32)c1=O)NCc1ccco1 | -35.9%[57.1 µM] | x | 3.0%[60.1 µM] | 50.1µM* | 89.1µM* | u
O=C(Nc1cccc2ccccc12)c1csc(COCCO)n1 | -12.8% | 4.5 | x | x | x | x
COc1ccc(NC(=O)NNC(=O)c2ccc(-c3ccccc3)cc2)cc1 | -7.6% | -7.7 | -16.7% | 7.94µM* | -15.8% | u
COc1ccc(Cn2c(SCC(=O)NCc3ccc(Cl)cc3)nc3ccsc3c2=O)cc1 | x | x | 2.1% | 12.6% | -19.5% | 29.3%
O=C(COC(=O)c1ccc2c(c1)C(=O)N(Cc1ccncc1)C2=O)Nc1ccccc1[N+](=O)[O-] | u | u | -30.0% | 35.5µM* | u | 22.4µM*
CCOc1ccc2oc(C(=O)Nc3nccs3)c(C)c2c1 | -5.1%[11.6 µM] | 7.7 | -2.3% | x | 22.4µM* | 19.9%
Cc1nnc(NC(=O)CCC(=O)NCc2cccs2)s1 | -1.0% | 2.4 | -3.5% | -0.6% | 3.2% | -4.8%
CCc1ccc(NC(=O)c2ccc(F)c(S(=O)(=O)NCCc3ccc(OC)c(OC)c3)c2)cc1 | x | x | -5.4%[60.1 µM] | -0.6% | -4.5% | u
Cc1nnc(NC(=O)Cc2cccs2)s1 | -15.8%[57.1 µM] | x | u | 35.5µM* | u | 44.7µM*
O=C(CCc1nc2sc3c(c2c(=O)[nH]1)CCCC3)Nc1cccc(Cl)c1 | -19.5% | u | -32.5% | x | 12.6µM* | 79.4µM*
N#C/C(=C\c1ccc(-c2ccc(F)cc2)o1)C(=O)Nc1nc(-c2cccs2)cs1 | -13.0% | u | -2.8% | 6.6% | u | -7.6%
Cc1cc(C)n2nc(SCN3C(=O)c4ccccc4C3=O)nc2n1 | -12.0% | x | -31.9% | 44.7µM* | -16.7% | u
COc1ccc(-c2ccc(SCC(=O)Nc3cccc(C(C)=O)c3)nn2)cc1OC | 4.5% | -3.2 | u | 15.8µM* | u | 28.2µM*
SMILES | WRN inhibitor | PI5P4K alpha inh | POLK inh | POLB inh | Pol eta inh | POLI inh
CCC(C(=O)N1CCOCC1)n1nc(C)c2c(C)n(-c3ccccc3)nc2c1=O (stereo unspecified) | 1.6% | -6.6 | 7.7% | -21.0% | -5.4% | 12.5%
COc1ccc2oc(C(=O)Nc3nccs3)c(C)c2c1 | -0.2% | -16.7 | 7.1% | x | -20.7% | 17.7%
NC(CO)C(=O)NNCc1ccc(O)c(O)c1O (stereo unspecified) | -1.8%[11.6 µM] | -54.2* | 1.6%[60.1 µM] | u | 0.9% | 31.6µM*
O=C(CCN1CCCC1Cc1ccccc1)c1ccc2c(c1)OCCO2 (stereo unspecified) | 56.2µM* | -0.5 | 0.1% | 0.4% | -12.7% | u
CCn1ncc(/C=C2/SC(=S)NC2=O)c1C | 1.0% | -65.9* | -6.4% | 5.8% | -17.1% | -7.9%
COC(=O)c1cc(=O)c(O)c2c(O)c(O)ccc2c1 | x | x | 1.12µM* | x | x | x
COc1ccc(NC(=O)Cn2nnc(-c3ccccc3NS(=O)(=O)c3ccc(OC)cc3)n2)cc1 | -19.1%[57.1 µM] | 4.7 | -7.1% | 8.7% | -25.5% | 17.5%
COc1cccc2c1ncc1c(-c3ccc(C)cc3)nn(-c3cccc([N+](=O)[O-])c3)c12 | x | x | -4.2%[60.1 µM] | 9.7% | -13.0% | 4.5%
CCOc1ccccc1NC(=O)CSc1ccc(-c2ccco2)nn1 | -14.5%[11.6 µM] | -20.2 | -23.3% | u | u | 56.2µM*
COc1ccccc1CN1CN(S(=O)(=O)c2ccccc2)c2nc3ccccc3nc21 | -4.5% | 0.8 | -16.2% | -27.5% | -16.2% | -23.5%
c1cncc(C2SCCCS2)c1 | -7.8% | -2.3 | x | x | 5.3% | x
CCn1nc(C(=O)OCC(=O)NC(C)C)c2ccccc2c1=O | 4.7% | -22.4 | 7.6% | -0.9% | -5.5% | 12.3%
O=C1c2ccc(-c3ccc(F)cc3OCc3ccccc3)cc2S(=O)(=O)c2cccc(C(=O)N3CCCC3)c21 | 2.8% | 2.3 | -0.8% | x | -7.3% | 10.8%
CC(C)CSc1n[nH]c(=S)s1 | -16.7% | -51.7* | -4.0% | -10.3% | -14.7% | 48.5%
O=C(/C=C/c1ccco1)N1CCN(S(=O)(=O)c2cccs2)CC1 | -1.1%[11.6 µM] | -26.6 | -13.1% | 50.1µM* | u | 39.8µM*
COc1c(C)cc(C(O)c2ncc(-c3ccccc3F)[nH]2)cc1C (stereo unspecified) | -2.4%[57.1 µM] | -0.5 | x | x | x | x
O/N=C(/C[n+]1cccc(Br)c1)c1ccc2ccccc2c1 | x | x | -4.8% | x | x | 35.2%
COc1ccc2c(c1)-c1nc(N)sc1CC2 | -0.9% | -1.4 | -0.3% | 21.6% | -22.2% | 19.5%
O=C(CSc1nnc(-c2ccco2)n1CC1CCCO1)c1ccc(F)cc1 (stereo unspecified) | 79.4µM* | u | -10.1% | 26.2% | -2.1% | u
CSc1cccc(NC(=O)Cn2ncn3c(cc4ccccc43)c2=O)c1 | x | x | -1.7% | 2.1% | -13.0% | 22.9%
